# Data published in PubChem BioAssay AID602140 (NMMLSC, 2011).
# Some of the results follow. Values without a mark were called inactive. The rule behind the calls is not given here.
# System: Botulinum neurotoxin type F light chain protease (Clostridium botulinum)
# Assay: BoNT/F light chain protease inhibitors, confirmation, biochemical, flow cytometry, cherry pick 1 (AID 602140)
# Conditions: multiplex microsphere protease cleavage assay, at 10 µM, active compounds read high
row,Compound,inhibition [%]
1,CCCSc1nc2sc3c(c2c(=O)n1-c1ccc(OC)cc1)CCN(C)C3,5.3
2,COC(=O)CN(c1nc(C)c(Cl)c(OC)n1)S(=O)(=O)c1ccc(C)cc1,-0.3
3,COc1cc(C(=O)NCc2ccc3c(c2)cc(C)n3C)cc(OC)c1OC,-4.7
4,Cc1c(NC(=O)c2cccnc2)c(=O)n(-c2ccccc2)n1C,2.7
5,CN(C(=O)c1ccccn1)c1nnc(-c2ccccn2)s1,-3.7
6,COc1ccccc1CNC(=O)C1Cc2ccccc2C(=O)O1 (stereo not drawn),-1.3
7,Cc1ccc(C(=O)COc2cccc(NC(=O)c3ccco3)c2)cc1,-7.2
8,COCc1cc(=O)[nH]c(SC)n1,-4.2
9,CCOCC(=O)NCc1ccc2c(c1)cc(C)n2C,-12.1
10,CN1CCN(c2ccc(NC(=O)c3ccccc3)cc2)CC1,1.4
11,Cc1onc(-c2ccccc2Cl)c1C(=O)NCCn1ccc2ccccc21,-5.2
12,COc1ccccc1C1CCN(C(=S)Nc2ccc(Br)cc2)CC1,4.3
13,O=C(Nc1nnc(CCc2ccccc2)s1)C1CCCO1 (stereo not drawn),-7
14,CCOCCn1c(-c2ccccc2)nc2ccccc21,-2.2
15,CC1CCc2c(sc3nc4n(c(=O)c23)CCS4)C1 (stereo not drawn),-5.8
16,O=C(CN1CCCCCC1)Nc1c(Cl)cc(Cl)cc1Cl,-7.6
17,Brc1ccc2ncnc(NCc3cccnc3)c2c1,-1.4
18,COc1ccccc1-n1c(-c2cc(-c3ccco3)[nH]n2)n[nH]c1=S,4
